# Shown are actives, neighbours in structure and some others; about 4% of the full set was active somewhere.
# Peg3 promoter = Peg3 promoter activity inhibition. HeLa PEG-Prom luciferase reporter, luminescence, overnight. inhibition, % at 20 µM. 1.7% of 360,000 active. AID 588405;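 active = inhibition of at least 50% at 20 µM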
# TROY NFkB inh = inhibitors of TROY-dependent NF-kB signaling. Q293 LMP1-TROYcd NF-kB luciferase reporter, 4 h. inhibition, % at 10 µM. 0.98% of 360,000 active. AID 1347056;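 active = compounds whose plate-normalised and pattern-corrected inhibition of the luciferase reporter signal at the single screening dose is 50% or more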
# HIF-2a inh = HIF-2a inhibition; 786-0 RCC cells HIF-2a reporter, luciferase luminescence, overnight; inhibition, % at 18.8 µM; 0.72% of 360,000 active; AID 624352;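 active = inhibition of the luminescence signal of 40% or more relative to plate controls, in a single-dose primary screen at 18.75 µM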
# TRPM1 prom inh = reduces MITF-dependent TRPM1 promoter luciferase signal; SK-MEL-5 TRPM1 promoter luciferase, 24 h; inhibition, % at 12.5 µM; 0.83% of 330,000 active; AID 488899;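 active = mean inhibition across replicates of 60% or more, whatever share of single replicates reaches that level; inconclusive = some that reach 60%, reason not given; inactive = mean inhibition across replicates below 60%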
# LMP1 NFkB inh = inhibitors of Epstein-Barr LMP1-induced NF-kappaB reporter; 0.69% of 350,000 active; AID 504558; LMP1-induced NF-kappaB luciferase reporter cells, luminescence; inhibition, % at 12.5 µM; in the data active = inhibition above about 41%; inconclusive = no clear call, values can overlap the other calls;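 also: 0% = neutral control wells and 100% = reference inhibitor control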
# TWEAK-Fn14 inh = inhibitors of TWEAK-Fn14 interaction signaling; TWEAK-stimulated Fn14 reporter cells, luciferase luminescence, 8 h; inhibition, % at 10 µM; 2% of 360,000 active; in the data active = inhibition above about 50%
# Numbers without * were called inactive; u = inconclusive; x = not tested or not shown; ! = not active in a repeat.
SMILES,Peg3 promoter,TROY NFkB inh,HIF-2a inh,TRPM1 prom inh,LMP1 NFkB inh,TWEAK-Fn14 inh
CC1(C)CC(=O)C2=C(C1)NC1=C(C(=O)c3ccccc31)C2c1ccccc1 (stereo not given),6,2,31,-9,6,64*
Cc1ccc(C(=O)/C=C/c2ccc(-c3ccc(C)cc3)o2)cc1,74*,-9,20,-1,-15,24
Cc1cccc(C(=O)Oc2ccc(/C=N/NC(=O)c3ccc(O)cc3)cc2)c1,-20,52*,-22,10,2,5
CCOc1ccc(C(=O)Nc2cccc(C(=O)O)c2)cc1Cl,20,-52,63*,50,39,35
Oc1ccccc1-c1nc(NCc2ccco2)c2ccccc2n1,-61,-70,-215,-12,-4,3
O=C(Nc1cccc(Cl)c1)c1csc([C@H]2C[C@H](O)[C@@H](CO)O2)n1,-257,-46,-231,x,x,-1
CCN(CC)CCCNc1ccc2ncn3c4ccc(O)cc4c(=O)c1c23,23,-16,34,52,28,-19
O=C(COC(=O)c1cccc(S(=O)(=O)N2CCOCC2)c1)NC1CCCCC1,-11,8,11,x,-14,-1
O=C(CCCN1C(=O)C(=Cc2ccc3c(c2)OCO3)SC1=S)Nc1ccc(C(=O)O)c(O)c1,-5,8,51*,x,x,-49
CCN1CCN(C(=O)c2cnn3c(C(F)F)cc(-c4ccc(C)cc4)nc23)CC1,8,4,9,10,-13,-30
C=CCNc1nc(-c2sc(NC(C)=O)nc2C)cs1,-110,-26,-77,-17,-17,-1
COC(=O)c1ccc(N/C=C/C(=O)c2ccccc2)cc1,-147,-21,-239,-15,-12,51*
COc1ccccc1C(=O)NC(=Nc1nc2ccccc2o1)NC(=O)c1ccccc1OC,86*!,-25,-11,15,-4,-38
COc1ccc(Cl)cc1C(=O)OCC(=O)Nc1cccnc1Cl,3,-22,-11,-11,2,-37
O=C(COC(=O)Cn1cnc2ccccc21)Nc1ccc(OC(F)F)cc1,3,-5,1,2,-5,8
COc1ccc2[nH]c3c(c2c1)CCN1C(=O)C(CC(=O)NC/C=C(\C)CCC=C(C)C)C[C@H](C(=O)N2CCOCC2)[C@@]31CCC1CCCC1 (stereo not given in full),59*,-7,0,25,10,-5
COc1ccc(CN2CCN(CCSc3ccc(C)cc3)CC2)c(OC)c1OC,8,11,12,7,4,15
Cn1nnnc1Sc1ncnc2scc(-c3ccccc3)c12,49,33,60*,36,34,28
O=C(CSc1ncccn1)N1CCCCCC1,-7,-25,-1,-11,-1,1
COC(=O)c1c(C)[nH]c(C(=O)OCC(=O)N(CC(C)C)c2c(N)n(Cc3ccccc3)c(=O)[nH]c2=O)c1C,11,2,16,0,-1,-24
CCCC(C)C(=O)Nc1ccc2c(c1)OCCO2 (stereo not given),-44,37,-12,-17,9,53*
Nc1cc(N)cc(-c2nc3ccccc3o2)c1,-124,25,-58,9,-4,82*
NC(=O)C(=O)N/N=C/c1c(F)c(F)c(F)c(F)c1F,6,-6,2,2,-3,5
O=C(CN1CCc2ccccc2C1)Nc1ccccc1C(=O)NC1CC1,6,12,10,8,3,-7
OCCNc1c2ccccc2nc2c(F)c(F)c(F)c(F)c12,101*,-32,97*,81*,-94,25
SMILES,Peg3 promoter,TROY NFkB inh,HIF-2a inh,TRPM1 prom inh,LMP1 NFkB inh,TWEAK-Fn14 inh
COc1ccccc1-n1c(-c2ccccc2)c[n+]2c1CCc1ccccc1-2,12,45,14,67*!,-3,36
O=C(c1nn2c(C(F)(F)F)cc(-c3ccco3)nc2c1Br)N1CCCc2ccccc21,60*,1,32,3,3,18
CN(C)c1ccc(N=Nc2nccs2)cc1,-60,38,-8,x,29,79*
C=CCn1c(SCc2csc(C)n2)nc2sc3c(c2c1=O)CCCC3,21,22,22,4,44*,10
C#CCOCCOCCOCCNc1nc(N2CCN(C(=O)CCCCCCCCCCNC(=O)Cn3cc(C[C@@H](C)O)nn3)CC2)nc(N2CCN(C(=O)CCCCCCCCCCNC(=O)[C@@H]([C@H](C)O)n3cc(C)nn3)CC2)n1,-73,-19,-5,46,-30,84*
CC(Sc1nccn1C)C(=O)NC1(C#N)CCCCC1 (stereo not given),9,-6,10,-5,2,-10
CCC(C)c1ccc(NC(=O)c2ccco2)cc1 (stereo not given),-58,23,-36,7,12,66*
O=C(CNC(=O)c1ccco1)Nc1ccc2c(c1)OCCO2,3,71*,12,19,32,86*
O=C(NC1=NCCS1)c1ccc(OCC2CCCO2)cc1 (stereo not given),-114,-16,-70,-25,6,39
Cc1ccc(NC(=O)COc2coc(CN3CCc4ccccc43)cc2=O)cc1Cl,34,-5,1,12,0,-21
CCOC(=O)c1c(NC(=O)CSc2nnnn2-c2ccccc2)sc2c1CC(C)(C)NC2(C)C,55*,10,3,-4,7,-16
CC(CN)(NS(=O)(=O)c1ccccc1)c1ccccc1 (stereo not given),13,9,25,-19,-6,-6
CCn1c(SCC(=O)Nc2ccc3c(c2)OCCO3)nnc1C1CC1,7,4,0,-1,-5,2
CC(C)CNS(=O)(=O)c1ccc(CCC(=O)O)cc1,-1,9,16,-4,-9,10
O=C1NC[C@@H](CCCCN2C[C@H](Cc3ccccc3)N(CCc3ccc(O)cc3)C(=O)C2=O)N(CC2CCCCC2)C1=O,x,-6,3,x,x,4
ON=C1c2cc(OCCN3CCCCC3)ccc2-c2ccc(OCCN3CCCCC3)cc21,111*,15,-33,74*,-56,-4
Cc1ccc(/C=C/C(=O)N2CCN(S(=O)(=O)c3cccs3)CC2)o1,5,16,9,19,0,86*
CCC(C)NC(=O)Nc1ccc(C)cc1C (stereo not given),1,0,11,5,0,5
COc1ccc(NC(=S)NC(=O)/C=C/c2cccs2)cc1,-70,-27,-104,1,-2,14
Cc1ccc(N(C)S(=O)(=O)c2cccc(C(=O)NCC(c3ccco3)N3CCCC3)c2)cc1 (stereo not given),11,6,10,6,-10,3
O=C(Nc1ccc(Cl)cc1)c1ccc2c(=O)n3c(nc2c1)CCCCC3,-236,-3,-222,x,-23,8

# Screening results from PubChem BioAssay.
